# PubChem BioAssay AID1159580 (chemical genetic matrix, 2015)
# Among all 5,500 compounds or so, about 2,000 (36%) were called active. About 18% were inconclusive and are not listed. The list shows a part of the results. Values without a mark were called inactive. Rule as the data show it: active = normalized growth mostly below about 0.91 (no sharp cut-off); inconclusive = no clear call, values can overlap the other calls; inactive = mostly above about 0.92.
# Test: chemical genetic growth profiling, strain panel (AID 1159580);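 also: tested at 20 µM; growth read once vehicle control cultures reached saturation at 30 °C; 1 = growth at the plate median or of vehicle wells; lower values mean less growth of the strain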
# Conditions: growth OD
structure (smiles),measurement,setting,value
C[C@]12CCC3C(CC[C@H]4C[C@@H](O)CC[C@]34C)C1CC[C@@H]2O (stereo partly specified),normalized growth,"S. cerevisiae deletion strains, locus YAL013W, strain DEP1, active compounds read low",1
same,normalized growth,"S. cerevisiae deletion strains, locus YBR021W, strain FUR4, active compounds read low",1.01
same,normalized growth,"S. cerevisiae deletion strains, locus YBR229C, strain ROT2, active compounds read low",1.03
same,normalized growth,"S. cerevisiae deletion strains, locus YCL029C, strain bik1, active compounds read low",0.968
same,normalized growth,"S. cerevisiae deletion strains, locus YDL035C, strain GPR1, active compounds read low",0.864
same,normalized growth,"S. cerevisiae deletion strains, locus YDL074C, strain BRE1, active compounds read low",0.991
same,normalized growth,"S. cerevisiae deletion strains, locus YDL101C, strain DUN1, active compounds read low",1.01
same,normalized growth,"S. cerevisiae deletion strains, locus YDL134C, strain PPH21, active compounds read low",1.02
same,normalized growth,"S. cerevisiae deletion strains, locus YDL185W, strain tfp1, active compounds read low",0.988
same,normalized growth,"S. cerevisiae deletion strains, locus YDL192W, strain arf1, active compounds read low",0.996
same,normalized growth,"S. cerevisiae deletion strains, locus YDR101C, strain arx1, active compounds read low",1.01
same,normalized growth,"S. cerevisiae deletion strains, locus YDR150W, strain NUM1, active compounds read low",1.02
same,normalized growth,"S. cerevisiae deletion strains, locus YDR162C, strain NBP2, active compounds read low",0.958
same,normalized growth,"S. cerevisiae deletion strains, locus YDR318W, strain mcm21, active compounds read low",0.972
same,normalized growth,"S. cerevisiae deletion strains, locus YDR388W, active compounds read low",1.03
same,normalized growth,"S. cerevisiae deletion strains, locus YDR502C, strain sam2, active compounds read low",1.01
same,normalized growth,"S. cerevisiae deletion strains, locus YEL061C, strain CIN8, active compounds read low",1.03
same,normalized growth,"S. cerevisiae deletion strains, locus YER110C, active compounds read low",1.01
same,normalized growth,"S. cerevisiae deletion strains, locus YER155C, strain BEM2, active compounds read low",1.04
same,normalized growth,"S. cerevisiae deletion strains, locus YER167W, strain BCK2, active compounds read low",0.986
same,normalized growth,"S. cerevisiae deletion strains, locus YGL078C, strain dbp3, active compounds read low",0.973
same,normalized growth,"S. cerevisiae deletion strains, locus YGL086W, strain mad1, active compounds read low",0.954
same,normalized growth,"S. cerevisiae deletion strains, locus YGL248W, strain PDE1, active compounds read low",1.02
same,normalized growth,"S. cerevisiae deletion strains, locus YGR078C, strain PAC10, active compounds read low",1
same,normalized growth,"S. cerevisiae deletion strains, locus YGR135W, strain pre9, active compounds read low",0.973
same,normalized growth,"S. cerevisiae deletion strains, locus YGR229C, strain SMI1, active compounds read low",1.02
same,normalized growth,"S. cerevisiae deletion strains, locus YGR252W, strain gcn5, active compounds read low",0.764 (active)
same,normalized growth,"S. cerevisiae deletion strains, locus YHR030C, strain SLT2, active compounds read low",1.04
same,normalized growth,"S. cerevisiae deletion strains, locus YHR079C, strain IRE1 (second series), active compounds read low",0.993
same,normalized growth,"S. cerevisiae deletion strains, locus YHR094C, strain hxt1, active compounds read low",1.02
same,normalized growth,"S. cerevisiae deletion strains, locus YHR129C, strain ARP1, active compounds read low",1.03
same,normalized growth,"S. cerevisiae deletion strains, locus YHR200W, strain rpn10, active compounds read low",0.985
same,normalized growth,"S. cerevisiae deletion strains, locus YIL066C, strain RNR3, active compounds read low",0.953
same,normalized growth,"S. cerevisiae deletion strains, locus YIL073C, strain SPO22, active compounds read low",0.91
same,normalized growth,"S. cerevisiae deletion strains, locus YIL125W, strain kgd1, active compounds read low",1.02
same,normalized growth,"S. cerevisiae deletion strains, locus YIR030C, strain dcg1, active compounds read low",1.03
same,normalized growth,"S. cerevisiae deletion strains, locus YJL095W, strain BCK1, active compounds read low",1.01
same,normalized growth,"S. cerevisiae deletion strains, locus YJL134W, strain LCB3, active compounds read low",1.02
same,normalized growth,"S. cerevisiae deletion strains, locus YJL168C, strain set2, active compounds read low",1.03
same,normalized growth,"S. cerevisiae deletion strains, locus YJL187C, strain SWE1 (second series), active compounds read low",1
same,normalized growth,"S. cerevisiae deletion strains, locus YJR043C, strain POL32, active compounds read low",0.965
same,normalized growth,"S. cerevisiae deletion strains, locus YJR075W, strain HOC1, active compounds read low",1.04
same,normalized growth,"S. cerevisiae deletion strains, locus YKL009W, strain mrt4, active compounds read low",0.793 (active)
same,normalized growth,"S. cerevisiae deletion strains, locus YKL068W, active compounds read low",1.02
same,normalized growth,"S. cerevisiae deletion strains, locus YKL085W, strain MDH1 (second series), active compounds read low",1.02
same,normalized growth,"S. cerevisiae deletion strains, locus YKL085W, strain MDH1, active compounds read low",1.02
same,normalized growth,"S. cerevisiae deletion strains, locus YKL190W, strain CNB1, active compounds read low",1.02
same,normalized growth,"S. cerevisiae deletion strains, locus YKR001C, strain vps1, active compounds read low",0.964
same,normalized growth,"S. cerevisiae deletion strains, locus YLR039C, strain RIC1, active compounds read low",0.644 (active)
same,normalized growth,"S. cerevisiae deletion strains, locus YLR058C, strain SHM2, active compounds read low",1.02
same,normalized growth,"S. cerevisiae deletion strains, locus YLR102C, strain apc9, active compounds read low",1.02
same,normalized growth,"S. cerevisiae deletion strains, locus YLR262C, strain YPT6, active compounds read low",0.507 (active)
same,normalized growth,"S. cerevisiae deletion strains, locus YLR268W, strain sec22, active compounds read low",0.997
same,normalized growth,"S. cerevisiae deletion strains, locus YLR330W, strain CHS5, active compounds read low",1.03
same,normalized growth,"S. cerevisiae deletion strains, locus YLR342W, strain FKS1 (second series), active compounds read low",0.87
same,normalized growth,"S. cerevisiae deletion strains, locus YLR371W, strain rom2, active compounds read low",0.994
same,normalized growth,"S. cerevisiae deletion strains, locus YLR418C, strain cdc73, active compounds read low",1.13
same,normalized growth,"S. cerevisiae deletion strains, locus YML016C, strain PPZ1, active compounds read low",1.03
same,normalized growth,"S. cerevisiae deletion strains, locus YML032C, strain rad52, active compounds read low",0.931
same,normalized growth,"S. cerevisiae deletion strains, locus YML124C, strain tub3, active compounds read low",1.03
same,normalized growth,"S. cerevisiae deletion strains, locus YMR078C, strain ctf18, active compounds read low",1.03
same,normalized growth,"S. cerevisiae deletion strains, locus YMR223W, strain ubp8, active compounds read low",0.953
same,normalized growth,"S. cerevisiae deletion strains, locus YMR263W, strain SAP30, active compounds read low",1.01
same,normalized growth,"S. cerevisiae deletion strains, locus YMR307W, strain GAS1, active compounds read low",1.02
same,normalized growth,"S. cerevisiae deletion strains, locus YNL067W, strain RPL9B, active compounds read low",0.938
same,normalized growth,"S. cerevisiae deletion strains, locus YNL128W, strain TEP1, active compounds read low",1.01
same,normalized growth,"S. cerevisiae deletion strains, locus YNL153C, strain GIM3, active compounds read low",1.03
same,normalized growth,"S. cerevisiae deletion strains, locus YNL233W, strain BNI4, active compounds read low",1.02
same,normalized growth,"S. cerevisiae deletion strains, locus YNL250W, strain rad50, active compounds read low",0.968
same,normalized growth,"S. cerevisiae deletion strains, locus YNL271C, strain bni1, active compounds read low",1
same,normalized growth,"S. cerevisiae deletion strains, locus YNL298W, strain CLA4, active compounds read low",0.895 (active)
same,normalized growth,"S. cerevisiae deletion strains, locus YNL307C, strain MCK1, active compounds read low",0.954
same,normalized growth,"S. cerevisiae deletion strains, locus YNL322C, strain KRE1, active compounds read low",1.03
same,normalized growth,"S. cerevisiae deletion strains, locus YNR052C, strain pop2, active compounds read low",0.88 (active)
same,normalized growth,"S. cerevisiae deletion strains, locus YOL006C, strain TOP1, active compounds read low",1.07
same,normalized growth,"S. cerevisiae deletion strains, locus YOL012C, strain htz1",1.81
same,normalized growth,"S. cerevisiae deletion strains, locus YOL147C, strain pex11, active compounds read low",1.04
same,normalized growth,"S. cerevisiae deletion strains, locus YOR061W, strain CKA2, active compounds read low",0.99
same,normalized growth,"S. cerevisiae deletion strains, locus YOR069W, strain VPS5, active compounds read low",1.02
same,normalized growth,"S. cerevisiae deletion strains, locus YOR136W, strain idh2, active compounds read low",1.02
same,normalized growth,"S. cerevisiae deletion strains, locus YOR144C, strain elg1, active compounds read low",1.01
same,normalized growth,"S. cerevisiae deletion strains, locus YOR184W, strain ser1, active compounds read low",0.836 (active)
same,normalized growth,"S. cerevisiae deletion strains, locus YOR316C, strain cot1, active compounds read low",1.03
same,normalized growth,"S. cerevisiae deletion strains, locus YPL055C, strain LGE1, active compounds read low",1.01
same,normalized growth,"S. cerevisiae deletion strains, locus YPL241C, strain CIN2, active compounds read low",1.02
same,normalized growth,"S. cerevisiae deletion strains, locus YPR119W, strain clb2, active compounds read low",1.04
same,normalized growth,"S. cerevisiae deletion strains, locus YPR141C, strain kar3, active compounds read low",1.04
same,normalized growth,"S. cerevisiae deletion strains, locus YPR163C, strain tif3, active compounds read low",1.01
same,normalized growth,"S. cerevisiae deletion strains, locus YPR167C, strain met16, active compounds read low",1.02
same,normalized growth,"S. cerevisiae deletion strains, strain wtn01, active compounds read low",0.989
same,normalized growth,"S. cerevisiae strains, strain wild type, active compounds read low",0.99
